Laboratory results reported in PubChem BioAssay (NCI).
Several values for one entry are separate records, joined by “and”; a condition that tells them apart may be missing. Equal values may be shown once. Compounds without any hit were thinned out: in the full panel of roughly 83,000, 20% have a hit.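 Negative percent growth values reflect cell death: -40 means 40% of the cells present at the start died, and -100 means all died.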 Activity calls are given as the source filed them. Rule for the calls: active = growth percent below 10; inactive = the rest.

Key:
Test in all cases: NCI-60 one-dose screen, 48 h (100 = growth as untreated, 0 = no growth, -100 = all killed)
Settings in all cases: 10 µM unless noted
[1] = tested on: MOLT-4 leukemia
[2] = tested on: SR leukemia
[3] = tested on: OVCAR-8 ovarian
[4] = tested on: OVCAR-5 ovarian
[5] = tested on: OVCAR-4 ovarian
[6] = tested on: SK-OV-3 ovarian
[7] = tested on: IGROV1 ovarian
[8] = tested on: OVCAR-3 ovarian
[9] = tested on: HS 578T breast
[10] = tested on: NCI/ADR-RES ovarian
[11] = tested on: T-47D breast
[12] = tested on: MDA-MB-435 melanoma
[13] = tested on: SW-620 colon
[14] = tested on: MCF7 breast
[15] = tested on: HCT-116 colon
[16] = tested on: HCC-2998 colon
[17] = tested on: KM12 colon
[18] = tested on: BT-549 breast
[19] = tested on: RPMI-8226 leukemia

Measured: growth

CCOC(=O)C1C(C=C(C)C)C1(C)C (centres undefined)
inactive: [1] 85.1% | [2] 99.7% | [3] 99.6% | [4] 80.5% | [5] 116% | [6] 105% | [7] 120% | [8] 103% | [9] 115% | [10] 99.1% | [11] 115% | [12] 102% | [13] 89.3% | [14] 112% | [15] 108% | [16] 96% | [17] 94.5%

C[C@]12CCc3sc(Nc4ccc(F)cc4F)nc3C1=CC[C@@H]1[C@@H]2CC[C@]2(C)C(=O)CC[C@@H]12
inactive: [3] 45.2% | [4] 91.8% | [5] 66.7% | [6] 84.1% | [7] 62.1% | [9] 55.3% | [10] 67.6% | [11] 48.9% | [18] 59.6% | [12] 51.5% | [14] 14.6% | [16] 71.6% | [17] 57.1%
active: [1] 3.63% | [2] 0.71% | [8] -4.15% | [13] 7.16% | [15] -23.3%

CC1=CC(=Nc2ccc(N(CCCl)CCCl)cc2)C=C(C)C1=O
active: [1] -21.2% | [2] -2.28% | [5] -35.7% | [8] -62.5% | [11] -17.7% | [13] 3.05% | [15] 7.59%
inactive: [3] 18.7% | [4] 35% | [6] 49.9% | [9] 26.7% | [10] 19.8% | [18] 52.5% | [12] 35.4% | [16] 55.6% | [17] 59.8%

O=[P+](O)c1cccnc1
inactive: [1] 109% | [2] 96.4% | [3] 107% | [4] 107% | [5] 107% | [6] 103% | [7] 111% | [8] 108% | [9] 105% | [10] 102% | [11] 88.2% | [18] 116% | [12] 107% | [13] 107% | [14] 102% | [15] 102% | [16] 115% | [17] 101%

COc1ccc(C(C#N)C(C)=O)cc1 (centres undefined)
inactive: [1] 99.7% | [2] 98.8% | [3] 95.5% | [4] 95.3% | [5] 131% | [6] 99% | [7] 114% | [8] 108% | [10] 102% | [18] 100% | [12] 123% | [13] 104% | [14] 102% | [15] 105% | [17] 98.5%

CCOC(=O)c1c(SC)nc(-c2ccc(Cl)cc2)sc1=N
active: [14] -8.27% [100 µM] and 5.36% [100 µM]

NC(=O)c1c(Br)c(Br)c(Br)c(Br)c1C(=O)O (tested in a mixture with another compound)
inactive: [2] 52.6% and 86.2% | [19] 101% and 97.9% | [3] 97.5% and 96.6% | [4] 94.5% and 97.3% | [6] 113% and 102% | [7] 124% and 110% | [8] 111% and 112% | [9] 114% and 115% | [10] 103% and 100% | [18] 104% and 96.8% | [12] 92.5% and 102% | [14] 79.5% and 88.8% | [15] 97.8% and 105% | [16] 104% and 103% | [17] 103% and 102%

C[C@]12CCc3nc(-c4ccc(O)c(O)c4)sc3C1=CC[C@@H]1[C@@H]2CC[C@]2(C)C(=O)CC[C@@H]12
inactive: [1] 45.4% | [2] 39.3% | [4] 112% | [5] 67.1% | [6] 89.7% | [7] 38.6% | [8] 87.5% | [9] 66.8% | [10] 73.7% | [11] 69% | [12] 71.3% | [13] 55.4% | [14] 48.4% | [15] 26% | [16] 99.2% | [17] 90.8%

CN(N)/N=N/c1nc[nH]c1[N+](=O)[O-]
inactive: [14] 69.6% [100 µM] and 35% [100 µM]

N#CC(C#N)=Cc1cccc(F)c1
inactive: [1] 97.9% | [19] 103% | [3] 107% | [4] 98.4% | [5] 110% | [6] 105% | [7] 112% | [8] 109% | [9] 101% | [10] 107% | [11] 105% | [18] 111% | [12] 107% | [14] 101% | [15] 108% | [16] 110% | [17] 108%

O=P1(N(CCCl)CCCl)NCCCO1 (centres undefined)
inactive: [1] 96.8% | [2] 99% | [4] 108% | [6] 111% | [7] 114% | [8] 121% | [9] 115% | [10] 108% | [18] 106% | [12] 107% | [13] 102% | [14] 96.8% | [15] 104% | [16] 100% | [17] 111%

C[C@]12CCC3[C@@H](C[C@@H]4SC(Nc5ccccc5)=N[C@@]45CC(=O)CC[C@]35C)[C@@H]1CCC2=O (some centres undefined)
active: [1] -5.8% | [2] -5.37% | [7] -11.3% | [8] -9.98% | [10] 9.86% | [18] -19.9% | [12] 1.11% | [15] -85.5% | [16] -32.7%
inactive: [4] 31.2% | [6] 56.9% | [9] 41% | [14] 15.4% | [17] 23.2%

C=C1C(=O)OC2/C=C(\C)CC/C=C(/C)CC(OC(=O)/C(=C/CO)CO)C12 (centres undefined)
active: [14] -85% [100 µM] and -68.3% [100 µM]

CCCC[C@@H]1CCN2C[C@@H](O)[C@@H](O)[C@@H]2[C@H]1O
inactive: [14] 111% [100 µM] and 89.6% [100 µM]

Nc1nc(=S)nc(N)[nH]1
inactive: [1] 90.4% | [2] 71.3% | [3] 104% | [4] 89.1% | [6] 102% | [10] 95.6% | [18] 77.8% | [12] 105% | [13] 101% | [14] 96.5% | [15] 89.1% | [16] 92.1% | [17] 112%

Nc1c(Cl)c(Cl)nc(C(=O)O)c1Cl
inactive: [1] 70.2% | [19] 123% | [3] 94.2% | [4] 111% | [6] 99.9% | [7] 29.9% | [8] 107% | [9] 104% | [10] 101% | [11] 101% | [12] 106% | [13] 99.1% | [14] 95.2% | [15] 97.3% | [16] 95.7% | [17] 101%

Cn1cc(C(=O)C[n+]2ccccc2)c2ccccc21
inactive: [1] 103% | [3] 114% | [4] 105% | [5] 90.4% | [6] 101% | [7] 103% | [8] 109% | [9] 96.8% | [10] 100% | [11] 86.9% | [18] 95.3% | [12] 105% | [13] 106% | [14] 101% | [15] 97.5% | [16] 106% | [17] 91.5%

CN(C)C(=S)SSC(=S)N(C)C
inactive: [1] 92.3% | [19] 85.6% and 70% | [3] 95.4% and 104% | [4] 97.4% and 110% | [5] 107% and 106% | [6] 122% and 113% | [7] 99.1% | [8] 88.5% and 112% | [9] 101% and 112% | [10] 110% and 113% | [11] 85.8% and 95.4% | [18] 101% and 111% | [12] 97.3% | [13] 69.2% and 98% | [14] 70.9% | [15] 99% | [16] 109% | [17] 81.8% and 95.8%

CC(C)c1cccc(C(C)C)c1O
inactive: [1] 84% and 115% | [19] 101% and 100% | [4] 106% and 112% | [5] 107% and 95.3% | [6] 113% and 96.9% | [7] 107% | [8] 112% and 101% | [9] 105% and 94.9% | [10] 108% and 106% | [11] 95% and 93.2% | [18] 104% and 97.8% | [12] 104% and 100% | [13] 106% and 112% | [14] 91.1% | [15] 101% and 95.8% | [16] 105% and 115% | [17] 111% and 105%

CCC1CCC(=O)O1 (centres undefined)
inactive: [1] 98.3% and 116% | [19] 104% and 114% | [3] 109% and 118% | [4] 106% and 111% | [5] 96.6% and 112% | [6] 95.2% and 119% | [7] 105% and 110% | [8] 108% and 110% | [9] 106% and 108% | [10] 112% and 124% | [11] 93.5% and 118% | [18] 116% and 129% | [12] 109% | [13] 111% and 106% | [14] 90.5% and 105% | [15] 106% and 107% | [16] 109% | [17] 99.7% and 108%

CC1=CC(=O)CCC12CCOC2=O (centres undefined)
inactive: [1] 107% | [19] 88.3% | [3] 100% | [4] 96.7% | [5] 93.8% | [7] 108% | [8] 106% | [9] 88.4% | [10] 94.7% | [18] 90.5% | [12] 95.5% | [13] 98.6% | [14] 97.4% | [15] 102% | [16] 102% | [17] 104%

C[C@H](O)CCC(=O)c1ccoc1
inactive: [1] 98.2% | [19] 97.8% | [3] 97.7% | [4] 106% | [5] 117% | [6] 113% | [7] 113% | [8] 109% | [9] 97.1% | [10] 102% | [11] 108% | [18] 118% | [12] 112% | [13] 105% | [14] 98.6% | [15] 106% | [16] 102% | [17] 104%

COc1ccc(O)c2c(=O)c3c(OC)cc4c(c3oc12)[C@@H]1C=CO[C@@H]1O4
active: [2] -6.56% | [11] 5.73% | [14] -0.498% | [16] -51.7%
inactive: [19] 63.5% | [3] 50.6% | [4] 55.2% | [6] 35.6% | [8] 52% | [9] 114% | [10] 41.6% | [18] 17.8% | [12] 37.3% | [13] 64.6% | [15] 52.2% | [17] 12.5%
